TEAD-YAP block: TEAD-YAP interaction inhibition; HEK-TIYL cells, TEAD-Gal4/YAP UAS-luciferase luminescence; inhibition, % at 9.12 µM; hit rate 1.4% among 640,000; in the data active = inhibition above about 32%
GPR151 ag: activators of human GPR151. AID 1508602. activation, % at 11.2 µM. hit rate 1% among 650,000. Q8TDV0. PathHunter beta-arrestin GPR151 cells, luminescence; in the data active = activation above about 4.9%
Target sequence (Q8TDV0 whole entry, looked up): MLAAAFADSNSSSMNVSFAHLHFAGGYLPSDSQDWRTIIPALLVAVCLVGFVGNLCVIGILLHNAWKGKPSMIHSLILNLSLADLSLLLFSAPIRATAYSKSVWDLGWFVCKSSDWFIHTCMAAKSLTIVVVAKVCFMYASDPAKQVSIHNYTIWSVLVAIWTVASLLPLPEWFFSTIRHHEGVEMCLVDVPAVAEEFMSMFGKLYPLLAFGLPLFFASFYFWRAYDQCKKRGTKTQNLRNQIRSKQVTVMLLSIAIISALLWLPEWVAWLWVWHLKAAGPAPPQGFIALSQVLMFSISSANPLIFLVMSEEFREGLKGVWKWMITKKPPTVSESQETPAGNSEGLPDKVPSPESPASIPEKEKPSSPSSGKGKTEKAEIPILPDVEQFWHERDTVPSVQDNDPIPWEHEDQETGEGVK
FBW7 act: activators of human E3 ligase FBW7; hit rate 0.13% among 650,000; Q969H0; AlphaScreen FBW7–phospho-cyclin E peptide binding, activator screen; normalized activity (activation), % at 26.1 µM; in the data active = normalized activity above about 1.9%;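 note: purified mutant Fbw7 with reduced substrate affinity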
MITF inh: human MITF inhibition, primary screen; AlphaScreen MITF homodimerization, bead proximity signal; inhibition, % at 2.6 µM; hit rate 0.91% among 650,000; in the data active = inhibition above about 50%
MITF inh conf: human MITF inhibition, confirmation; inhibition, % at 2.6 µM; AID 1259372; shares compounds with MITF inh; AlphaScreen MITF homodimerization, biotin/His-MITF beads; hit rate 16% among 4,700;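 active = inhibition above a cutoff derived from the DMSO control wells, cut at about 28% in these data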;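 note: inhibitors lower the bead chemiluminescence by keeping MITF from dimerizing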
AlphaScreen DR: AlphaScreen optical interference, dose response counter-screen; AID 1259373; shares compounds with MITF inh; IC50, µM; AlphaScreen optical interference counterscreen, cell-free; hit rate 6% among 480; call rule not given here
AlphaScreen intf2: optically interferes with AlphaScreen signal | shares compounds with MITF inh | LysRS AlphaScreen counterscreen, signal interference, triplicate | inhibition, % at 2.6 µM | hit rate 7.6% among 4,700 | AID 1259376;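 active = inhibition above a cutoff derived from the DMSO control wells, cut at about 30% in these data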
Hits are given with their value; – = inactive; · = not tested or not shown; ! = a repeat was not active. Rows were chosen to be rich in hits. Some 3.4% of all compounds tested hit in one or more screens of this group.

SMILES	TEAD-YAP block	GPR151 ag	FBW7 act	MITF inh	MITF inh conf	AlphaScreen intf2	others
O=C1OC(OC(=O)c2ccco2)C(Nc2ccccc2)=C1Cl (stereo not drawn)	–	–	–	70.8	–	–
CCOC(=O)c1c(NC(=O)C(C)Sc2nnc(CNC(=O)c3ccc(OC)cc3)n2C)sc2c1CCC2 (stereo not drawn)	–	–	–	–	·	·
O=C(c1ccco1)N1CCC(N2CCN(c3ccccc3)CC2)CC1	–	–	–	–	·	·
CCCCC/C=C/C=C1/C(=O)C=C[C@@H]1C/C=C\CCCC(=O)NCCCCCNC(=O)CCCCC1SC[C@@H]2NC(=O)N[C@H]12 (stereo partly drawn)	·	–	·	124	124	101
CCCNC(=O)c1sc(N)c(C(=O)OC)c1C	–	–	–	–	·	·
C[C@H]1C(=O)N2CCN(C(=O)NC3CCCCC3)C[C@@H]2C(=O)N1C	–	–	–	78.1	74.2	–	AlphaScreen DR=–
COc1cc(/C=C2\N=C(c3ccc(C)cc3)OC2=O)ccc1OCc1ccccc1Cl	–	–	–	–	·	·
CC(=O)c1ccc(NC(=O)CSc2nnc(-c3ccncc3)n2CCCN(C)C)cc1	–	–	–	71	–	–
C(=N\Nc1ccccn1)/c1ccc2c(c1)OCO2	–	–	–	–	·	·
Cn1cc(CC(=O)N2CCN(c3ccc(-c4ccccn4)nn3)CC2)c2ccccc21	41.9	–	–	121.7	107.5	100.6
COc1ccc(CN2CCN(Cc3cccc(F)c3)CC2)c(OC)c1	–	–	–	85.2	–	–
O=C1CSC(=O)N1CC(O)COc1cccc2ccccc12 (stereo not drawn)	–	–	–	89	–	–
CC(=O)Nc1ccc(C(=O)Nc2ccc(Br)cc2)cc1	–	–	–	–	·	·
N#C/C(=C\c1ccc(-c2ccc(Cl)c([N+](=O)[O-])c2)o1)c1nc2ccccc2[nH]1	–	–	–	–	·	·
COc1cccc(/C=N/NS(=O)(=O)c2ccc(C)cc2)c1	–	–	–	77.1	–	–
O=S(=O)(c1ccc(Cl)cc1)N1CCN(Cc2cccc(F)c2)CC1	–	–	–	64	–	–
CCOC(=O)c1c(-c2ccc(C)o2)csc1NC(=O)CN1CCCCC1C (stereo not drawn)	–	–	–	57	–	39
COc1ccc(CN2CCN(CC3CC4C=CC3C4)CC2)c(OC)c1OC (stereo not drawn)	–	–	–	70.5	–	–
CC1(C)C2CC=C(CN3CCN(Cc4ccc5c(c4)OCO5)CC3)C1C2 (stereo not drawn)	–	–	–	64	–	–
CN1CCN(CCCOc2ccccc2C=O)CC1	–	–	–	65	–	–
Cc1cc(=O)n(CC(=O)NCc2csc(-c3ccccc3)n2)cn1	–	–	–	–	·	·
CCc1nnc(NS(=O)(=O)c2ccc(NC(=O)COc3ccccc3)cc2)s1	–	–	–	65	–	–
COc1ccc(-c2nc3ccc(C(=O)NCc4nc5ccccc5[nH]4)cc3s2)cc1	–	–	–	–	·	·
CCN1CCCC1CNC(=O)CNC(=O)c1nn(-c2ccc(OC)cc2)c(=O)c2ccccc12 (stereo not drawn)	–	–	–	–	·	·
CCN(CC)CCN(C)Cc1cccc2ccccc12	–	–	–	66	–	–
SMILES	TEAD-YAP block	GPR151 ag	FBW7 act	MITF inh	MITF inh conf	AlphaScreen intf2	others
CCOC(=O)C1=C(C)N=c2s/c(=C\c3ccc(OCc4ccccc4)c(OC)c3)c(=O)n2C1c1ccc(OC)cc1 (stereo not drawn)	–	–	–	–	·	·
CCCN(CCC)S(=O)(=O)c1ccc(C(=O)N2CC(=O)Nc3ccc(C)cc3C2c2ccccc2)cc1 (stereo not drawn)	–	–	–	–	·	·
O=[N+]([O-])c1cccc(P(=O)(c2cccc([N+](=O)[O-])c2)N2CCOCC2)c1	–	–	–	51	–	–
O=C1N[C@@H](CSCc2ccccc2)C(=O)N2C[C@@H](NCc3ccc4ncccc4c3)C[C@@H]12	–	–	–	–	·	·
NNc1nc(NN)nc(Nc2cccc3ccccc23)n1	–	–	–	51	54	63
O=C(C[n+]1ccccc1)N/N=C/c1ccncc1	–	–	–	–	·	·
O=C(Nc1cc(S(=O)(=O)O)cc2cc(S(=O)(=O)O)cc(O)c12)c1ccccc1	–	–	–	81	60	–	AlphaScreen DR=–
COc1ccc(C(=O)NCCC(C)C)cc1[N+](=O)[O-]	–	–	–	–	·	·
COc1ccc(CN2CCN(Cc3ccc(F)cc3)CC2)c(OC)c1	–	–	–	81.2	–	–
Clc1cccc(Cl)c1OCCCn1ccnc1	–	–	–	52	–	–
O=C1COc2cc(S(=O)(=O)NCCCN3CCN(C4CCCCC4)CC3)ccc2N1	–	–	–	–	·	·
CCCNC(=O)c1ccc2c(c1)N(Cc1ccc(Cl)cc1)C(=O)CS2	–	–	–	–	·	·
COc1cc(CN2CCN(Cc3ccco3)CC2)cc(OC)c1OC	–	–	–	71	–	–
COc1cc(OC)c(OC)cc1/C=N/NC(=O)CC1C(=O)NN=C1C (stereo not drawn)	–	–	–	66.4	–	–
O=C(c1cccnc1)N1CCN(Cc2cccc(F)c2)CC1	–	–	–	75	–	–
OC[C@H]1O[C@@H](Oc2cc(O)cc(/C=C/c3ccc(O)cc3)c2)[C@H](O)[C@@H](O)[C@@H]1O	–	–	–	–	·	·
Cc1ccc(C(=O)OCc2cn3ccccc3n2)cc1	–	–	–	51	–	–
Clc1c(OCCCN2CCNCC2)ccc2ccccc12	–	–	–	51	–	–
Cc1cc(=O)n(C)c(=O)n1CCCCCCN1CCOCC1	–	–	–	55	–	–
COc1ccc(C)cc1S(=O)(=O)N1CCC(C(=O)Nc2ccc3c(c2)OCO3)CC1	–	–	–	–	·	·
CCC(C)c1ccccc1OCCNCCCOC (stereo not drawn)	–	–	–	58	–	–
Cc1cc(Nc2ccc(F)c(Cl)c2)nc(-n2nc(C)cc2C)n1	–	–	–	–	·	·
O=C1CC(CC(=O)N2CCC[C@H]2CO)(c2cccc(F)c2)C(=O)N1Cc1cccnc1 (stereo partly drawn)	–	–	–	–	·	·
Brc1cccc(OCCn2cnc3ccccc32)c1	–	–	–	68.1	–	–
Cc1cccc(N2NC(=O)/C(=C/c3ccc(Cl)c([N+](=O)[O-])c3)C2=O)c1	–	–	–	–	·	·
SMILES	TEAD-YAP block	GPR151 ag	FBW7 act	MITF inh	MITF inh conf	AlphaScreen intf2	others
C=CCc1ccccc1OCCOCCNCCOC	–	–	–	–	·	·
COc1ccc(C(=O)N/C(=C\c2ccc(F)cc2)C(=O)Nc2cc(Cl)ccc2C)cc1	–	–	–	–	·	·
Fc1ccc(C2=CC(c3ccc4c(c3)OCO4)n3nc(C(F)(F)F)nc3N2)cc1 (stereo not drawn)	–	–	–	–	·	·
Cc1cccc(NC(=O)c2cccc(OCc3ccccc3)c2)n1	–	–	–	–	·	·
Cc1cccc(C)c1OCCCCn1ccnc1	–	–	–	70	–	–
COc1ccc(-c2n[nH]c(=S)n2Cc2ccco2)cc1OC	–	–	–	–	·	·
CC(CC(=O)Nc1ccccc1)NC1CCN(Cc2ccccc2)CC1 (stereo not drawn)	–	–	–	66	–	–

Bioassay records as filed in PubChem.
